Data published in publication PMC8384837, “Expanding the binding specificity for RNA recognition by a PUF domain”.
Where a chain is given by its changes, count along the chain named.

Assays:
Test in all cases: yeast three-hybrid, YBZ-1, SC-Leu-His + 0.5 mM 3-AT, 4 days
Conditions in all cases: tags: N-Gal4 AD-HA kept; label: inside an RPR1-promoter hybrid RNA with tandem MS2 sites; ssRNA
[1] = target: T1, PUM1 PUF domain R6-CHC (Homo sapiens, UniProt Q14671 828-1176, N1043C;Y1044H;Q1047C)
T1 sequence: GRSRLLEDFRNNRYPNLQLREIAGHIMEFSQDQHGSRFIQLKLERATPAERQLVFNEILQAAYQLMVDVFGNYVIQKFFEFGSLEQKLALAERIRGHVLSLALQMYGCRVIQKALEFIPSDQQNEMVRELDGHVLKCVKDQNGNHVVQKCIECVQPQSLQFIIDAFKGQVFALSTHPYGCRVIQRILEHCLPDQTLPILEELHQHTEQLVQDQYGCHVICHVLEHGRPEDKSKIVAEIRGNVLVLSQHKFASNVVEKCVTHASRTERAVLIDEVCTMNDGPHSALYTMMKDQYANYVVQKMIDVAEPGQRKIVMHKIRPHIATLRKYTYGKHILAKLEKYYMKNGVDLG
Summary of the method: (§1)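 The interaction score is the log change in how often each variant appears, from input to selection. Frequencies came from PCR-amplified, Illumina-sequenced repeat regions of Pumilio-1 PUF domain libraries grown in strain YBZ-1 (LexA–MS2 coat fusion, HIS3 reporter) alongside matching RNA elements. Input plates were SC-Leu and selection plates were SC-Leu-His + 0.5 mM 3-AT, each for four days, and the log2 calculation used a pseudocount of 1 where a variant was absent.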

[2] = target: PUM1 PUF domain R8-KWA (Homo sapiens, UniProt Q14671 828-1176, N1122K;Y1123W;Q1126A)
Summary of the method: as §1

[3] = target: PUM1 PUF domain R7-RRI (Homo sapiens, UniProt Q14671 828-1176, S1079R;N1080R;E1083I)
Summary of the method: as §1

[4] = target: T2, PUM1 PUF domain R6-CYI (Homo sapiens, UniProt Q14671 828-1176, N1043C;Q1047I)
T2 sequence: T1 sequence with H217Y, C220I
Summary of the method: as §1

[5] = target: PUM1 PUF domain R5-QLR (Homo sapiens, UniProt Q14671 828-1176, C1007Q;R1008L;Q1011R)
Summary of the method: as §1

[6] = target: PUM1 PUF domain R3-DAK (Homo sapiens, UniProt Q14671 828-1176, C935D;R936A;Q939K)
Summary of the method: as §1

[7] = target: PUM1 PUF domain R2-AFW (Homo sapiens, UniProt Q14671 828-1176, N899A;Y900F;Q903W)
Summary of the method: as §1

[8] = target: PUM1 PUF domain R1-KGR (Homo sapiens, UniProt Q14671 828-1176, S863K;R864G;Q867R)
PUM1 PUF domain R1-KGR, sequence (Q14671 828-1176 S863K/R864G/Q867R): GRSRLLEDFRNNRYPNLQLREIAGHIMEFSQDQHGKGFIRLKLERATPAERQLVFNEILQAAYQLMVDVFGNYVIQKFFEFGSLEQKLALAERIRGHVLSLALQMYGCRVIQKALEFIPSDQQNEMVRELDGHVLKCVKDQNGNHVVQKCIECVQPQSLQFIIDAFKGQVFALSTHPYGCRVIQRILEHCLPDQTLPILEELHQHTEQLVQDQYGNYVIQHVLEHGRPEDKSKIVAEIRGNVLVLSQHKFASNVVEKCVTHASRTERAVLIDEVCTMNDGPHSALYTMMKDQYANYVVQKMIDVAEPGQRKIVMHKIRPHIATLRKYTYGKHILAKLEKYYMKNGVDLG
Summary of the method: as §1

[9] = target: PUM1 PUF domain R5-DFV (Homo sapiens, UniProt Q14671 828-1176, C1007D;R1008F;Q1011V)
PUM1 PUF domain R5-DFV, sequence (Q14671 828-1176 C1007D/R1008F/Q1011V): as the sequence (Q14671 828-1176 S863K/R864G/Q867R) above, with K36S, G37R, R40Q, C180D, R181F, Q184V counted along it
Summary of the method: as §1

GGCUAGAACUAGUGGAUCCCCCGGCGCCCGGCGGCUCGAGCCCGGGUAAGUGUAAAUAGUCUGCAUGCCGCCGGGCGCCAUGCCUGCAGGUCGACUCUAGAAAACAUG
binding signal [1]: 3.57 log2 enrichment (interaction score) | binding signal [2]: 2.67 log2 enrichment (interaction score)

GGCUAGAACUAGUGGAUCCCCCGGCGCCCGGCGGCUCGAGCCCGGGUAAGUCUAAAUAGUCUGCAUGCCGCCGGGCGCCAUGCCUGCAGGUCGACUCUAGAAAACAUG
binding signal [3]: 5.69 log2 enrichment (interaction score)

GGCUAGAACUAGUGGAUCCCCCGGCGCCCGGCGGCUCGAGCCCGGGUAAGUGAAAAUAGUCUGCAUGCCGCCGGGCGCCAUGCCUGCAGGUCGACUCUAGAAAACAUG
binding signal [4]: 5.81 log2 enrichment (interaction score)

GGCUAGAACUAGUGGAUCCCCCGGCGCCCGGCGGCUCGAGCCCGGGUAAGUGUUAAUAGUCUGCAUGCCGCCGGGCGCCAUGCCUGCAGGUCGACUCUAGAAAACAUG
binding signal [5]: 0.88 log2 enrichment (interaction score)

GGCUAGAACUAGUGGAUCCCCCGGCGCCCGGCGGCUCGAGCCCGGGUAAGUGUCAAUAGUCUGCAUGCCGCCGGGCGCCAUGCCUGCAGGUCGACUCUAGAAAACAUG
binding signal [5]: 6.43 log2 enrichment (interaction score)

GGCUAGAACUAGUGGAUCCCCCGGCGCCCGGCGGCUCGAGCCCGGGUAAGUGUAAUUAGUCUGCAUGCCGCCGGGCGCCAUGCCUGCAGGUCGACUCUAGAAAACAUG
binding signal [6]: 3.6 log2 enrichment (interaction score)

GGCUAGAACUAGUGGAUCCCCCGGCGCCCGGCGGCUCGAGCCCGGGUAAGUGUAAAAAGUCUGCAUGCCGCCGGGCGCCAUGCCUGCAGGUCGACUCUAGAAAACAUG
binding signal [7]: 4.3 log2 enrichment (interaction score)

GGCUAGAACUAGUGGAUCCCCCGGCGCCCGGCGGCUCGAGCCCGGGUAAGUGUAAAGAGUCUGCAUGCCGCCGGGCGCCAUGCCUGCAGGUCGACUCUAGAAAACAUG
binding signal [7]: 1.14 log2 enrichment (interaction score)

GGCUAGAACUAGUGGAUCCCCCGGCGCCCGGCGGCUCGAGCCCGGGUAAGUGUAAAUUGUCUGCAUGCCGCCGGGCGCCAUGCCUGCAGGUCGACUCUAGAAAACAUG
binding signal [8]: 4.34 log2 enrichment (interaction score)

GGCUAGAACUAGUGGAUCCCCCGGCGCCCGGCGGCUCGAGCCCGGGUAAGUGUAAAUCGUCUGCAUGCCGCCGGGCGCCAUGCCUGCAGGUCGACUCUAGAAAACAUG
binding signal [8]: 3.57 log2 enrichment (interaction score)

GGCUAGAACUAGUGGAUCCCCCGGCGCCCGGCGGCUCGAGCCCGGGUAAGUGUGAAUAGUCUGCAUGCCGCCGGGCGCCAUGCCUGCAGGUCGACUCUAGAAAACAUG
binding signal [9]: 3.55 log2 enrichment (interaction score)

GGCUAGAACUAGUGGAUCCCCCGGCGCCCGGCGGCUCGAGCCCGGGUAAGCGUAAAUAGUCUGCAUGCCGCCGGGCGCCAUGCCUGCAGGUCGACUCUAGAAAACAUG
binding signal [2]: 3.8 log2 enrichment (interaction score)
